In the library only some 2.4% were active in any assay of this set; here they are far more common.
ASK1 primary: inhibitors of human ASK1 kinase. Q99683. AlphaScreen MKK6 phosphorylation by ASK1, luminescence. inhibition, % at 7.44 µM. 22,000 compounds, 0.99% hits. AID 1159602; in the data active means inhibition above about 35%;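 further: 0% = median of compound wells and 100% = no enzyme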
ULK1 inh: blocks human autophagy kinase ULK1; O75385; inhibition, % at 5.96 µM; 30,000 compounds, 1.9% hits; AlphaScreen Atg13 phosphorylation by ULK1, luminescence; in the data active means inhibition above about 43%;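 further: 0% = median of compound wells and 100% = no enzyme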
AlphaScreen intf: AlphaScreen optical interference dose response, ASK1 counter-screen. 220 compounds, 20% hits. shares compounds with ASK1 primary. AID 1159604. IC50, µM. AlphaScreen TruHits beads, signal interference counterscreen;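 active means IC50 of 10 µM or lower in the counterscreen; inactive means IC50 above 10 µM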;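 further: loss of AlphaScreen light from TruHits beads alone with no ASK1 enzyme present; potency of signal reduction so a low IC50 flags an assay artifact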
An asterisk follows results filed as active; i = inactive; / = no result given; ! = a repeat was not active.

SMILES	ASK1 primary	ULK1 inh	AlphaScreen intf
Nc1ncc(-c2ccnc3ccccc23)c(-c2ccc(C(F)(F)F)nc2)n1	/	-8.4	/
COc1cc2nc(N3CCc4ccccc4C3)nc(NC3CC3)c2cc1OC	8.7	-13.2	/
COc1cc(Nc2nc(-c3c(C)noc3C)nc3c2ncn3Cc2ccc(C(F)(F)F)cc2)cc(OC)c1OC	36.8*	-46.0	>27.5
CCN(CC)c1nc(NCc2cccnc2)nc(NC2CCC(O)CC2)n1 (stereo not drawn)	-6.9	-2.8	/
O=C1CSC(c2ccc([N+](=O)[O-])cc2)N1CC1CCCO1 (stereo not drawn)	/	-7.0	/
c1cncc(CNc2nc(NCc3ccc4c(c3)OCO4)nc3c2ncn3-c2ccsc2)c1	-19.1	9.6	/
COc1cccc(CNC(=O)Nc2ccc(-c3ncnc4[nH]ccc34)cc2)c1	-6.7	16.3	/
FC(F)(F)c1ccc(Cn2cnc3c(Nc4ccccc4)nc(Nc4ccc(N5CCOCC5)cc4)nc32)cc1	28.5	-17.9	/
COc1cc2nc(NCc3ccc4c(c3)OCO4)nc(Nc3ccc(N4CCOCC4)cc3)c2cc1OC	51.0*	0.0	6.26*
CCN(CC)C(=O)C1CCCN(c2nc(Nc3ccc(N4CCOCC4)cc3)c3ncn(Cc4ccc(C(F)(F)F)cc4)c3n2)C1 (stereo not drawn)	56.0*	-17.4	>20.1
COc1cc(Nc2cc(C)nc(Nc3nccc4ccccc34)n2)cc(OC)c1OC	13.8	-8.9	/
CN(C)c1cccc(Nc2cc(C(=O)NCc3nc4ccccc4[nH]3)ccn2)c1	8.4	1.3	/
FC(F)(F)c1ccc(Cn2cnc3c(Nc4ccc5c(c4)OCO5)nc(N4CCN(c5ccccn5)CC4)nc32)cc1	50.7*	12.4	>20
COc1cccc(CNS(=O)(=O)c2ccc(-c3ccnc4[nH]ccc34)cc2)c1	-6.1	22.3	/
O=C(Nc1ccccc1)c1ccccc1Nc1ccnc(Nc2ccc(N3CCOCC3)cc2)c1	37.1*	1.9	>19.2
Cn1nccc1Nc1nc(NCCCN2CCCC2=O)c2[nH]cnc2n1	-6.4	-4.4	/
O=C(NCCN1CCOCC1)c1ccnc(NCc2ccc3c(c2)OCO3)c1	-7.0	0.3	/
c1ccc2c(c1)CCN(c1nccc(Nc3ccc(N4CCOCC4)cc3)n1)C2	49.5*	6.7	i
Cc1ccc(CNC(=O)COc2cccc3ccc(N4CCCCC4)nc23)cc1	/	-1.1	/
c1ccc(OCCNc2nc(Nc3ccc(-n4ccnc4)cc3)nc3c2ncn3C2CCCCC2)cc1	48.9*	14.2	>20
c1cc(-c2ccc3[nH]ncc3c2)nc(Nc2ccc(N3CCOCC3)cc2)n1	37.7*	64.8*	>19.2
N[C@@H]1CC[C@@H](C(=O)Nc2ccc3cnccc3c2)C1	-10.0	34.3	/
Cc1cc(NCc2cccc(C(F)(F)F)c2)nc(Nc2ccc(N3CCOCC3)cc2)n1	39.6*!	-9.1	4.58*
CC(C)(CO)NC(=O)c1cccc(-n2cc(Nc3nnnn3-c3ccccc3)cn2)c1	14.2	10.4	/
CCCNc1nc(OC)nc(-c2cccc(N)c2)n1	0.6	-7.3	/
SMILES	ASK1 primary	ULK1 inh	AlphaScreen intf
c1cc(Nc2ccc3c(c2)OCO3)nc(N2CCN(Cc3ccc4c(c3)OCO4)CC2)n1	37.0*	-30.2	>20.1
CCN(CC)c1nc(NCCN2CCOCC2)nc(NCCN2CCOCC2)n1	-11.5	-1.6	/
NS(=O)(=O)c1ccc(Nc2nccc(-c3ccc(NS(=O)(=O)Cc4ccccc4)cc3)n2)cc1	-14.1	33.4	/
CN1CCC(N(CCN2CCOCC2)C(=O)CCC(=O)O)CC1	/	3.9	/
COc1ccc(-c2cncc(C(=O)NCCOc3ccccc3)c2)cn1	-4.6	-8.9	/
Nc1nc(Cl)c2[nH]cnc2n1	/	8.2	/
c1nc2nc(N3CCN(Cc4ccc5c(c4)OCO5)CC3)nc(Nc3ccc(N4CCOCC4)cc3)c2[nH]1	21.7	26.3	/
CC(=O)N1CCN(CCNC(=O)c2cccc(-n3ncc4cc(Nc5cccc(C)c5Cl)ccc43)c2)CC1	-15.8	-31.6	/
COC(=O)c1cccc2c1C(=O)c1ccccc1C2=O	/	2.9	/
FC(F)(F)c1cccc(CNc2nc(Nc3nccc4ccccc34)nc3c2ncn3C2CCCCC2)c1	0.4	8.6	/
FC(F)(F)c1ccc(Cn2cnc3c(NCc4ccccc4)nc(Nc4ccccc4)nc32)cc1	46.1*	-4.4	>20.1
COc1ccc(-c2nc(NCc3cccnc3)c3[nH]cnc3n2)cn1	-14.5	8.5	/
FC(F)(F)c1ccc(Cn2cnc3c(NCc4cccc(C(F)(F)F)c4)nc(Nc4ccc5ncccc5c4)nc32)cc1	40.0*	-0.5	>19.8
FC(F)(F)c1cc(-c2ccnc(Nc3ccc(N4CCOCC4)nc3)n2)cc(N2CCOCC2)c1	15.5	7.5	/
O=C(Cc1ccc(F)cc1)Nc1cc(Nc2ccccc2CO)c(C(F)(F)F)cn1	12.8	18.2	/
Cc1nc(Nc2cc(Nc3ccccn3)c(C(F)(F)F)cn2)cc(-c2cncnc2)n1	22.0	32.3	/
O=C(O)Cn1cc(I)c(=O)c(I)c1	/	-1.4	/
COc1ccc(CCNc2nc(NC3CCN(Cc4ccccc4)CC3)nc3c2ncn3C2CCCCC2)cc1	43.4*	9.6	>22.6
Oc1ccc(CCNc2nc(N3CCN(Cc4ccc5c(c4)OCO5)CC3)nc3c2ncn3C2CCCCC2)cc1	34.5	27.5	/
c1ccc(Nc2cc(-c3ccnc(Nc4ccc(N5CCOCC5)cc4)c3)nn2-c2ccccc2)cc1	40.8*	-14.2	>19.2
NNCCc1ccccc1	/	-10.0	/
Oc1ccc(CCNc2nc(N3CCN(Cc4ccc5c(c4)OCO5)CC3)nc3c2ncn3-c2ccsc2)cc1	37.9*	19.1	i
COc1cc(Nc2nc(Nc3ccc(N4CCOCC4)cc3)c3ncn(Cc4ccc(C(F)(F)F)cc4)c3n2)cc(OC)c1OC	36.8*	4.3	>17.8
O=C(NC1CCN(Cc2ccccc2)CC1)c1cncc(-c2ccccc2)c1	-20.5	20.7	/
c1nc(NCCN2CCOCC2)cc(Nc2ccc3c(c2)OCO3)n1	2.7	7.5	/
SMILES	ASK1 primary	ULK1 inh	AlphaScreen intf
Cc1cnc(CNC(=O)c2ccc3cncc(-c4ccccc4)c3n2)cn1	/	1.7	/
NC(C(=O)N1CCC(Nc2ccc3[nH]ncc3c2)C1)c1ccc(F)cc1F (stereo not drawn)	-23.8	11.0	/
CC(C)N(CCNc1cc(Nc2cccc(N(C)C)c2)nc(N)n1)C(C)C	15.4	17.6	/
COc1nc(NC2CC2)nc(-c2ccccc2)n1	-1.7	16.6	/
CC(C)n1cnc2c(NCCc3ccc(O)cc3)nc(Nc3ccc(-n4ccnc4)cc3)nc21	3.2	-5.2	/
N#Cc1c(N)sc(=S)c2c1CCN(Cc1ccccc1)C2	/	75.4*	/
O=C(NCCN1CCOCC1)c1cccc(-n2ncc3cc(Nc4c(F)cccc4[N+](=O)[O-])ccc32)c1	44.0*	-15.1	>19.2
O=C1CCCN1CCn1cnc2c(NCc3nc4ccccc4[nH]3)nc(N3CCC(N4CCOCC4)CC3)nc21	7.3	8.8	/
N[C@@H]1CC[C@H](C(=O)Nc2ccc3cnccc3c2)C1	-2.3	7.7	/
c1cc(Nc2ccc(N3CCOCC3)cc2)nc(Nc2ccc(N3CCOCC3)cc2)n1	20.6	12.0	/
c1cc(-n2cnc(N3CCOCC3)n2)ccc1Nc1ncc2ccc(-c3cn[nH]n3)cc2n1	48.6*	59.2*	>19.2
